Compound activity from PubChem.
RN4220 kill – kills Staphylococcus aureus RN4220; 330,000 compounds, 0.33% hits; S. aureus RN4220 growth, OD600, 16 h; inhibition, % (no concentration beside the values); in the data active = inhibition above about 85%;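 also: plate controls were untreated cells for no effect and reference antibiotic for full effect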
PrPC surface inh – reduces human prion protein on the cell surface; cell surface PrPC, TR-FRET read-out; 370,000 compounds, 0.43% hits; AID 720596; P04156; inhibition, % at 13.8 µM; in the data active = inhibition above about 24%; also: 0% = median of the test wells and 100% = reference compound wells
SARS 3CLpro inh – SARS-CoV 3CLpro protease inhibition; 290,000 compounds, 0.14% hits; AID 1706; P0C6X7; inhibition, % at 6 µM; recombinant SARS-CoV 3CLpro, quenched FRET peptide cleavage; in the data active = inhibition above about 12%
BJeLR lethal – BJeLR cell viability loss | BJeLR (HRASV12) viability, CellTiter-Glo ATP luminescence, 48 h | inhibition, % (test concentration not listed) | 300,000 compounds, 0.17% hits | AID 1554; in the data active = inhibition above about 50%
DUSP3 inh – blocks human VHR1 dual specificity phosphatase | P51452 | inhibition, % at 13.3 µM | recombinant VHR phosphatase, pNPP absorbance | 290,000 compounds, 0.52% hits; in the data active = inhibition above about 50%
Target sequence (P51452 whole entry, looked up): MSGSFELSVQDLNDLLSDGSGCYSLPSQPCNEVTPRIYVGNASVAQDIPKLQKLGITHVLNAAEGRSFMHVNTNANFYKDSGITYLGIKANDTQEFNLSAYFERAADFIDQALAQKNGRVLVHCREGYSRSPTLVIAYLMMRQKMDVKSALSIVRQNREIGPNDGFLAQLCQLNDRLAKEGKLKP
ugtP null kill – kills S. aureus RN4220 lacking UgtP. growth inhibition, % (no concentration beside the values). S. aureus RN4220 ugtP deletion, OD600 growth, 16 h. AID 1259309. 330,000 compounds, 0.54% hits; in the data active = growth inhibition above about 68%;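 also: plate controls were untreated wells for no effect and antibiotic for full effect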
* = called active by the depositor; . = no result shown; ! = not confirmed by another sample. Sampled rows, rich in hits. Any-hit rate of the full collection: about 1.4%.

SMILES	RN4220 kill	PrPC surface inh	SARS 3CLpro inh	BJeLR lethal	DUSP3 inh	ugtP null kill
CC(C)CC(CO)N1CCN(CCCc2ccccc2)CCC1=O (centres undefined)	4	.	.	.	.	5
CC1=CC(C)[C@H](C=Nn2c(=O)[nH]c3c([nH]c4ccc(Br)cc43)c2=O)C(C)C1 (some centres undefined)	100	.	.	.	.	66*
COc1ccccc1C(=O)N/C(=C\c1cn(C)c2ccccc12)C(=O)NCCCN1CCOCC1	3	-8	-2	2	57*	2
NCCCCC1CNC(=O)C(=O)N1CC1CCCCC1 (centres undefined)	5	.	.	.	.	-2
CN(C(=O)C1CCCN(c2ncnc3c2nc2n3CCCCC2)C1)c1cccc(Cl)c1 (centres undefined)	-4	3	-5	2	52*	-9
COc1ccc(C(C(=O)NC2CCCCC2)N(C(=O)CCl)c2cccc(Cl)c2)cc1 (centres undefined)	25	2	3	119*	5	10
O=c1[nH]c(N/N=C/c2ccc(O)cc2)nc2ccccc12	.	-1	-6	-6	1	.
Cc1cccc(N(C(=O)CNC(=O)c2cccs2)C(C(=O)NC2CCCC2)c2cccnc2)c1 (centres undefined)	-2	-7	0	7	57*	-1
CCCCc1ccc(-c2ccc(Br)cc2)nc1	18	-1	-3	-4	4	88*
C[C@]12CCC(=O)C=C1CCC1C2C(=O)C[C@]2(C)C(=O)CCC12 (some centres undefined)	10	.	.	.	.	5
CCN1CCN(Cc2ccc(NC(=O)c3cc(NC(=O)C(=O)c4c[nH]c5ccccc45)cc(OC)c3)cc2C(F)(F)F)CC1	58	-24	.	12	-8	22
COC(=O)C1=C(c2ccc(F)cc2OCc2ccccc2)CC2CCC1N2C(=O)N1CCCC1 (centres undefined)	-1	.	.	.	.	-3
COc1cc(F)c(C2=CC(=O)CC(c3ccc(Cl)cc3)C2)cc1F (centres undefined)	-7	.	.	.	.	17
CC=C(C)C(=O)Nc1cccc(C2=NOC3(C2)CC(C(N)=O)N(C(=O)C2CCC(=O)N2)C3)c1 (centres undefined)	3	.	.	.	.	-1
CCCCCCC(=O)N1CC=CC(c2ccc(OC)cc2)N(Cc2ccc(F)cc2)C(=O)C1Cc1ccccc1 (centres undefined)	4	.	.	.	.	4
CC1NC(=O)c2cc([N+](=O)[O-])cc(I)c2OCCC(C(N)=O)NC(=O)C(CCCCN)NC1=O (centres undefined)	6	.	.	.	.	-2
COc1ccc(OCC(O)Cn2c(N3CCCCC3)nc3c2c(=O)[nH]c(=O)n3C)cc1 (centres undefined)	7	2	-1	-12	17	6
O=[N+]([O-])c1ccc(O)c(C=Nc2ccc3c(c2)OCCO3)c1	92*	4	9	12	-4	74
COC(=O)C1CC2CCC(O)CC2N1Cc1ccc(C(C)(C)C)cc1 (centres undefined)	9	.	.	.	.	9
N#CC(=NNc1cccc(Cl)c1)C(=O)c1ccccc1	100*	.	.	.	.	100*
COC(=O)c1cccc(NC(=S)Nc2ccc(Cl)c(Cl)c2)c1	100*	2	8	2	22	90*
CC(C)c1cc(C(=O)OCC(=O)NC(=O)NCc2ccco2)c(O)c(C(C)C)c1	-7	6	1	4	11	94*
COc1ccc(-n2nnnc2S(=O)(=O)CC(=O)N2CCCCC2)cc1	10	4	2	.	12	11
CCOC(=O)c1cc2c(OC)ccc(OC)c2n1CC(=O)c1ccccc1	3	-4	3	10	32	89*
Cc1nc2cc(-c3ccccc3)sc2c(=O)n1N	6	-2	3	79*	12	1
SMILES	RN4220 kill	PrPC surface inh	SARS 3CLpro inh	BJeLR lethal	DUSP3 inh	ugtP null kill
CCc1ccc(-c2nc(-c3ccncc3)no2)cc1	4	11	0	.	57*	6
COc1cc(/C=N/NC(=O)c2cc3ccccc3[nH]2)ccc1O	.	-8	-9	9	57*	.
CNCC(C)NCC(Cc1ccccc1)NCCc1ccccc1 (centres undefined)	-3	.	.	.	.	-2
Cc1ccc(S(=O)(=O)c2ccc([N+](=O)[O-])cn2)cc1	23	70*	1	23	21	23
CC1CN(C(C)CO)C(=O)c2cc(NS(=O)(=O)c3ccc(F)cc3)ccc2OC1CN(C)S(=O)(=O)c1cccs1 (centres undefined)	2	.	.	.	.	3
COc1ccc(N/C=C/C(=O)c2cc(OC)c(OC)c(OC)c2)cc1	1	5	-3	53*	-16	1
O=C1Nc2ccccc2/C1=N/N=C/c1ccc(-c2ccc([N+](=O)[O-])cc2)o1	.	3	0	6	54*	.
CC1CN=C(Nc2ccccc2)N1CC1CCCCCC1 (centres undefined)	5	.	.	.	.	-13
O=S(=O)(c1cccc(Br)c1)N1CCN(c2ncnc3scc(-c4ccccc4)c23)CC1	98*	-6	.	.	.	99*
C#CCOCCOCCOCCNc1nc(N2CCN(C(=O)C(Cc3ccc(O)cc3)n3cc(C(N)C(C)CC)nn3)CC2)nc(N2CCN(C(=O)C(C(C)CC)n3cc(C(N)CC(C)C)nn3)CC2)n1 (centres undefined)	0	.	.	.	.	-3
C[n+]1c2n(c3ccccc31)N=C(c1ccc(-c3ccccc3)cc1)CS2	100*	11	2	1	10	101*
CC1CCC(CN2C(Nc3ccccc3)=NCC2Cc2ccccc2)CC1 (centres undefined)	2	.	.	.	.	-1
O=C1c2ccccc2C(=O)N1CCSc1ccccc1	7	.	2	-3	55*	7
Cc1ccc(-c2cc3ccccc3nc2N2CCCC2)cc1	-3	-4	3	14	5	89*
Fc1ccc2cnc(-c3ccccc3)c(-c3ccc(C(F)(F)F)cc3)c2c1	-2	10	.	.	.	-7
CCC(C)[C@H](NC(=O)N1CC(=O)Nc2ccccc21)C(=O)Nc1nccs1 (some centres undefined)	3	0	-4	1	52*	15
Cc1ccc(C2C3C(=O)N(C)C(=O)C3[C@]3(Cc4ccccc4)C(=O)N(Cc4ccccc4)CC(=O)N23)o1 (some centres undefined)	-1	.	.	.	.	1
NC(=NOC(=O)c1cccc(Cl)c1)c1ccncc1	6	.	.	.	.	-1
Cc1c2cc(O)c(=O)cc-2oc2cc(O)c(O)cc12	-5	60*	0	19	122*!	-23
CN1CCN(S(=O)(=O)c2ccc(NC(=S)NC(=O)c3ccc(Cl)cc3)cc2)CC1	4	-3	-4	.	8	90*
